Screening data: PubChem, National Center for Advancing Translational Sciences (NCATS)
Only some compounds are listed: those with a hit (about 9.4% of all), similar ones and a draw of the others.
AMA1-RON2 inh: disrupts binding of P. falciparum AMA1 to RON2 | AlphaScreen AMA1-biotinylated RON2 peptide binding | Potency, µM (series often up to 58.2 µM), for the others: at the top dose activity change, negative = inhibition, most hits filed as inhibitors | 0.2% of 360,000 active | AID 720542;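 also: 0% = vehicle wells and -100% = peptide control; nearly all actives have a fitted effect of over 45% in size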
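AMA1 (3D7) with his tag at 25 nM final met compounds first, then biotinylated RON2 peptide at 25 nM; detection used donor plus acceptor beads, 10 µg/mL apiece, read by AlphaScreen after 30 min at room temperature.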
Pf growth 48h: P. falciparum growth inhibition at 48 hours (one generation). P. falciparum luciferase growth in erythrocytes, 48 h. Potency, µM (titrated, usually from 28.7 µM), for the others: top-dose activity change, negative = inhibition, usual class: inhibitors. 5.9% of 310,000 active; also: % is scaled to controls: 0 for no effect and ±100 for the full control effect
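Cell-based growth assay: transgenic P. falciparum expressing firefly luciferase, cultured in red cells within RPMI 1640 containing 0.5% w/v Albumax, 24 mM bicarbonate and gentamycin. A drop in luciferase activity indicates inhibition.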
SARS PLpro yeast: blocks SARS-CoV papain-like protease in a yeast assay. S. cerevisiae expressing SARS-CoV PLpro, growth rescue. Potency, µM (top dose mostly 32.9 µM), inactives show top-dose activity, positive = growth rescue, usual class: activators. 0.19% of 330,000 active. AID 485353; calls by dose curve; also: 0% is about no effect; nearly all actives have a fitted effect of over 55% in size
Pf growth 96h: inhibits malaria parasite growth, 96 h; 6.9% of 320,000 active; P. falciparum luciferase reporter growth, 96 h; Potency, µM (highest dose often 28.7 µM), for the others: top-dose activity change, negative = inhibition, actives largely listed as inhibitors; also: % is scaled to controls: 0 for no effect and ±100 for the full control effect
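Readout is luminescence from an integrated firefly luciferase in P. falciparum. Red cells, 2% hematocrit and 0.05% parasitemia final, were cultured with compound through two parasite generations (96 hours) at 37 C, 5% CO2.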
* hit, by the source's call; ? = inconclusive; · = no result shown; [ ] = remark or other dose. Unless noted, calls follow the shape of the dose curve; as a rule, active = well fitted curve in the direction sought with a large enough effect; inconclusive = small, poorly fitted or top-dose-only effect, or another doubt; inactive = no such curve, though single readings can be large; an effect the other way counts as inactive or inconclusive. Potency is read from the fitted curve at half-maximal effect.

SMILES | AMA1-RON2 inh | Pf growth 48h | SARS PLpro yeast | Pf growth 96h
COc1ccc(CCNC(=O)Cn2c([N+](=O)[O-])cnc2C)cc1OC | 2.7% | 23.6% | -0.1% | 25.2%
CCC(C(=O)NC1CCCCCC1)n1nc(C)c2c(C)n(-c3ccccc3)nc2c1=O (centres undefined) | 14.1% | ? | 0.0% | 10.4µM*
COc1ccc(/C=C(/NC(=O)c2ccc(OC)c(OC)c2)C(=O)NCCc2c[nH]c3ccccc23)cc1 | -11.4% | ? | -10.7% | ?
Cc1cc(C)cc(N(CC(=O)NCc2ccc(F)cc2)C(=O)CCC(=O)Nc2ccccn2)c1 | -1.5% | 13.1µM* | 7.8% | -2.8%
C=CCn1c(SCC(=O)NC23CC4CC(CC(C4)C2)C3)nc2cc(C(=O)O)ccc2c1=O | 19.7% | 2.94µM* | 2.6% | 4.65µM*
COc1ccc(-c2cc(C(=O)Nc3c(C)nn(Cc4ccccc4)c3C)no2)cc1 | -0.7% | · | 1.3% | 4.65µM*
CC(C)(C)N/N=C1\CC(c2ccccc2)Oc2ccccc21 (centres undefined) | -2.4% | ? | 17.2% | ?
COc1ccc2cc(C(c3nnnn3C3CCCCC3)N3CCCCCC3)c3nnnn3c2c1 (centres undefined) | 28.6% | · | · | ·
CN(C)c1ccnc(-n2cccc2/C=N/OCc2ccccc2)c1C#N | -8.6% | · | -9.5% | -25.3%
O=C(O)c1ccccc1N/N=C/C1=C(N2CCOCC2)C(=C\c2ccccc2)/CC1 | -12.6% | 10.4µM* | -0.7% | ?
Cc1ccnc(N2C(=O)C3C4CC(C(Br)C4Br)C3C2=O)c1 (centres undefined) | 15.8% | 20.1% | -3.6% | 9.28µM*
c1csc(C(c2nnnn2C2CCCC2)N2CCOCC2)c1 (centres undefined) | 48.6% | 3.9% | 5.6% | -21.4%
CCc1c(C)nc(SCC(=O)N2CCCCC2CC)[nH]c1=O (centres undefined) | -3.8% | 2.08µM* | 1.1% | -2.8%
CC[n+]1c(/C=C/C=C/N(C(C)=O)c2ccccc2)sc2ccccc21 | -28.9% | 4.65µM* | -0.9% | 9.28µM*
CN(C)CCCN(C(=O)c1ccc(S(=O)(=O)N2CCc3ccccc32)cc1)c1nc2c(Cl)cccc2s1 | -0.3% | ? | 1.7% | ?
O=S(=O)(O)c1cc(O)c2cc(Nc3ccccc3)ccc2c1 | -19.9% | · | · | ·
Cn1c(C(=O)N/N=C/c2ccccc2)cc2ccccc21 | 0.7% | 55.9% | 11.7% | -8.6%
c1ccc(-c2nc(N3CCN(c4ccccc4)CC3)nc(-n3ccnc3)n2)cc1 | 0.9% | 4.15µM* | -5.8% | ?
Cc1ccc(C)c(Nc2ncnc(N)c2[N+](=O)[O-])c1 | -1.6% | 2.5% | 12.0% | 2.08µM*
O=C(NCCCSc1ccccc1)c1cc(Cl)ccc1O | 18.0% | ? | 1.9% | 11.7µM*
Cc1ccc(/C=C/C(=O)Nc2sc(C)c(C)c2C(=O)OC(C)C)o1 | -14.8% | -6.9% | -3.1% | 10.3%
CCC/S(C)=N/S(=O)(=O)c1ccc(C)cc1 (centres undefined) | -4.3% | -0.1% | -1.7% | -7.3%
Cc1ccc(S(=O)(=O)NCCC(=O)N2CC(C)OC(C)C2)cc1C (centres undefined) | -13.6% | 33.5% | 1.5% | 4.6%
COc1cc(C2c3[nH]c4ccccc4c3C[C@H]3C(=O)N(C4CC4)CC(=O)N23)ccc1OC(C)C (some centres undefined) | -8.0% | 9.28µM* | -0.6% | 9.28µM*
Nc1ncnc2nn(C3OC(CO)C(O)C3O)nc12 (centres undefined) | -4.4% | · | · | ·
SMILES | AMA1-RON2 inh | Pf growth 48h | SARS PLpro yeast | Pf growth 96h
O=C1C(Nc2ccc(O)cc2)=C/C(=N/S(=O)(=O)c2cccs2)c2ccccc21 | 25.1µM* | ? | -1.6% | 0.465µM*
Cc1ccc(CNC(=O)C(=O)NCC2OCCN2S(=O)(=O)c2ccc3c(c2)OCCO3)cc1 (centres undefined) | 0.0% | 0.1% | 14.4% | ?
COc1ccc(/C=C/c2ccncc2)c2ccccc12 | -2.2% | ? | · | ?
O=C(NCCS(=O)(=O)N1CCN(c2ccccc2F)CC1)c1ccc(Br)cc1 | 3.5% | 33.6% | 0.6% | -14.0%
O=C(NCc1cccnc1)c1ccc2c(c1)C(=O)N(Cc1ccccc1)C2=O | -15.6% | 16.3% | 0.4% | 4.15µM*
CCc1nnc(NS(=O)(=O)c2ccc(NC(=O)c3cccc(Br)c3)cc2)s1 | -10.6% | -14.1% | 0.8% | -3.7%
Cc1ccc2c(c1)c1c(n2CC(O)Cn2ccnc2C)C(=O)CCC1 (centres undefined) | -9.2% | ? | 6.8% | 0.1%
N=c1ccn(Cc2cccc(F)c2)cc1 | 20.0% | 2.33µM* | -1.1% | 1.7%
COc1ccc(CNCC(O)(c2ccc(Cl)cc2)c2ccc(Cl)cc2)cc1 | -4.8% | 1.17µM* | -8.1% | 1.04µM*
Cc1c(N=C2SCC(=O)N2c2c(C)n(C)n(-c3ccccc3)c2=O)c(=O)n(-c2ccccc2)n1C | 4.6% | · | 10.3% | 40.2%
CC(C)(C)c1ccc(C2SCC(=O)N2c2cccc(C(=O)O)c2)cc1 (centres undefined) | 0.9% | 9.8% | 0.8% | ?
O=C(O)c1cccc2c1-c1c(cccc1[N+](=O)[O-])C2 | -6.8% | · | · | ·
COc1ccc(-c2cc(=Nc3ccc(C)cc3)c3ccccc3o2)cc1 | -5.5% | ? | -13.8% | 6.57µM*
CN(C)CCCN(Cc1cc2cc3c(cc2[nH]c1=O)OCO3)C(=S)NCc1ccco1 | -15.5% | 0.9% | 0.2% | 23.9%
CCN(C(=O)CN1CCN(c2ccc(O)cc2)CC1)c1c(N)n(Cc2ccccc2)c(=O)[nH]c1=O | 38.6% | ? | 1.2% | 4.65µM*
O=C(O)CCC(=O)Nc1ccccc1C(=O)Nc1ccccc1 | 13.9% | 1.3% | 15.2% | ·
COc1cc(/C=C\C(=O)Nc2cc(=O)n(C)c(=O)n2C)cc(OC)c1OC | 12.5% | 5.22µM* | 2.6% | ?
O=C(NN(c1ccccc1)c1ccccc1)c1ccc([N+](=O)[O-])o1 | -4.1% | ? | 0.9% | -21.7%[5.75 µM]
CC(=O)c1cccc(NC(=O)C(Sc2ncnc3ccccc23)c2ccccc2)c1 (centres undefined) | -17.8% | 11.7µM* | 24.8% | 4.65µM*
CCOc1ccc(-n2cc(C(=O)NCc3ccco3)c3cc(OC)c(OC)cc3c2=O)cc1 | 16.3% | 4.7% | 3.8% | 24.5%
Cc1nn(C)c(C)c1S(=O)(=O)N1CCCC(C(=O)NCCc2ccc(Cl)cc2)C1 (centres undefined) | 13.5% | -7.1% | 7.8% | ?
COc1ccc(CNC(=O)C2CCN(S(=O)(=O)c3ccc4c(c3)CC(C)N4C(C)=O)CC2)cc1 (centres undefined) | -1.1% | ? | 7.4% | 11.7µM*
Cc1ccc(NC(=O)COC(=O)COc2ccc(Cl)cc2)c([N+](=O)[O-])c1 | ? | 8.1% | -6.2% | -8.5%
Cc1ccc(S(=O)(=O)N2CCCCC2)cc1C(=O)NCCc1ccccc1 | -5.2% | ? | 1.3% | ?
COc1cc(/C(C)=N/NC(=O)CSc2nnc(C)s2)ccc1O | 8.6% | 3.8% | 1.3% | -5.4%
OC1(c2ccc(F)cc2)CSC(=Nc2cccnc2)N1Cc1ccco1 (centres undefined) | -1.9% | 5.86µM* | -3.8% | 2.33µM*
COc1ccc(C2c3[nH]c4ccccc4c3C[C@H]3C(=O)N(C4CCN(Cc5ccccc5)CC4)CC(=O)N23)c(OC)c1 (some centres undefined) | -23.1% | 0.828µM* | -0.5% | 1.04µM*
Cc1ccc(N(C(=O)c2ccccc2Cl)C2=NC(C)CS2)c(C)c1 (centres undefined) | -9.7% | ? | -37.1% | 14.7µM*
COc1ccc(-c2ccc(CN3C(C)C(=O)N(Cc4cn(CC5CCCCC5)nn4)CCS3(=O)=O)cc2)cc1 (centres undefined) | -9.5% | · | · | ·
